The record followed here is PubChem BioAssay AID1259343 (VanderVen Lab, College of Veterinary Medicine, Cornell …, 2017).

SMILES strings stand for the structures. Out of some 6,200 compounds screened, about 2,900 (47%) were called active. The set was probably picked from earlier hits. The list shows a part of the results. Unmarked numbers belong to inactive results. Rule as the data show it: active = inhibition above about 50%; inactive = the rest.

This test is described as follows: Mycobacterium tuberculosis growth inhibition, primary screen (AID 1259343). The note with it: inhibition: at 10 µM, hits give high values; outcome: 10 uM.
As to `COc1cccc(C(=O)Nc2cc(-c3ccco3)nn2-c2nc(C)c(C)c(=O)[nH]2)c1OC`, the inhibition was 98.4% (active). The value for `CC(C)(C)c1cc(C(=O)CCN2CCOCC2)cc(C(C)(C)C)c1O` was 102% (active).

Consider `CC(=O)c1cc(CN2CCC(C(=O)Nc3ccc(Oc4ccccc4)nc3)CC2)cs1`, for which the inhibition was 63.2% (active). For the compound `Cc1nc(-c2cccc(F)c2)nc(N2CCNCC2)c1Cc1ccccc1`, the inhibition was 66.1% (active). The value for `CCCc1nc(CN(C)c2nc(C)nc3sccc23)no1` was 14.1%; that for `O=C(CC1C=CCC1)Nc1nc2c(Cl)c(Cl)ccc2s1` (centres undefined) was 48.5%. With `CCCCCCSc1nnc2nc(C)cc(C)n12` the figure was 58.4% (active); with `O=C(O)CC1SC(=NN=C2c3ccccc3-c3ccccc32)NC1=O` (centres undefined), 24.2%; with `Cc1cc(-c2csc(NC3CCCC3)n2)c(C)n1CC1CCCO1` (centres undefined), 23.4%. With `COCc1ccc(CN2CCC(C(=O)Nc3ccc(Oc4ccccc4F)cc3)CC2)o1` the entry was “inactive”; with `N#Cc1c(Cl)c(Cl)c(Cl)c(C#N)c1Cl`, 102% (active); with `Cc1oc(-c2cc3c(cc2Cl)OCO3)nc1CN(C)Cc1ccc(C(F)(F)F)cc1`, 46.8%.

On to `CC(C)CCNC(=O)CSc1nc2ccccc2o1`, for which the inhibition is 6.9%. With `COC(=O)c1cc(C)nc(N(C)C)c1C(=O)OC` the figure was -14.7%. `CCc1c(C)nc(-n2nc(C)cc2NC(=O)c2cccc3ccccc23)[nH]c1=O`: the inhibition is 100% (active).

Consider `Cc1ccc(N2C(=O)N(CCOc3cccc(Br)c3)C(=O)C2C)cc1` (centres undefined), for which the inhibition was 27.6%. With `Clc1ccc(C2CCCN(Cc3nc(-c4ccccn4)no3)C2)cc1` (centres undefined) the figure was 73% (active); with `Brc1cc2c(cc1Cn1nnc(-c3cccs3)n1)OCO2`, -19.9%; with `CN=c1scc(-c2ccccc2Br)n1N=Cc1cccc(O)c1`, 28.8%.

Take `CC(C)Oc1ccc(NC(=O)Cc2cccs2)cc1Cl`: the inhibition was 38%. As to `CN(Cc1cccc(NC(=O)C(C)(C)C)c1)C(=O)C(F)(F)F`, the inhibition was 4.53%. With `CCCCc1ccc(-c2csc(NC(=O)C3(C)CCOCC3)n2)cc1` the figure was 43.9%; with `CC(C)CCNC(=O)c1c(O)nc2sccn2c1=O`, 89.6% (active); with `Fc1ccc(C2=NN3C(C2)c2ccccc2OC3c2ccncc2)cc1` (centres undefined), 14%.

For `O=C1[C@H]2C(c3ccccc3)=NN(c3ccccc3)[C@H]2C(=O)N1c1ccccc1`, the inhibition was 73% (active). With `CCCCCCCCc1nc(=S)[nH][nH]1` the figure was 86.1% (active); with `O=C1c2ccccc2C(=O)c2c1ccc(O)c2O`, 101% (active); with `COc1ccc(C(=O)NCC2CCCCC2)cc1F`, 70.9% (active).

Turning to `O=C(Nc1ccccc1OCCCc1ccccc1)c1ccccn1`, the inhibition is 22.6%.

In general, inhibition refers to the drop in the measured response relative to a control, in per cent.
